PubChem BioAssay AID1159580 (chemical genetic matrix, 2015)
Several values for one entry are separate records, joined by “and”; a condition that tells them apart may be missing. Equal entries are not always repeated. Hit rate of the full screen: of about 5,500 compounds, about 2,000 (36%) were called active. Another 18% or so got no clear call; they are omitted. No stated cut-off is given here; in the data, active means normalized growth mostly below about 0.91 (no sharp cut-off); inconclusive means no clear call, values can overlap the other calls; inactive means mostly above about 0.92. The list shows a part of the results.

Test: chemical genetic growth profiling, strain panel (AID 1159580);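 further: tested at 20 µM; growth read once vehicle control cultures reached saturation at 30 °C; 1 = growth at the plate median or of vehicle wells; lower values mean less growth of the strain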
Details: growth OD

Measured: normalized growth

O[C@H]1[C@H](O)[C@@H](O)C2OC[C@H]1O2
inactive: S. cerevisiae deletion strains, locus YAL013W, strain DEP1, hits give low values 1 | S. cerevisiae deletion strains, locus YBR021W, strain FUR4, hits give low values 1.03 | S. cerevisiae deletion strains, locus YBR229C, strain ROT2, hits give low values 0.961 | S. cerevisiae deletion strains, locus YCL029C, strain bik1, hits give low values 0.986 | S. cerevisiae deletion strains, locus YDL035C, strain GPR1, hits give low values 0.986 | S. cerevisiae deletion strains, locus YDL074C, strain BRE1, hits give low values 0.929 | S. cerevisiae deletion strains, locus YDL101C, strain DUN1, hits give low values 0.943 | S. cerevisiae deletion strains, locus YDL134C, strain PPH21, hits give low values 0.99 | S. cerevisiae deletion strains, locus YDL192W, strain arf1, hits give low values 0.986 | S. cerevisiae deletion strains, locus YDR101C, strain arx1, hits give low values 0.994 | S. cerevisiae deletion strains, locus YDR150W, strain NUM1, hits give low values 0.992 | S. cerevisiae deletion strains, locus YDR162C, strain NBP2, hits give low values 0.918 | S. cerevisiae deletion strains, locus YDR318W, strain mcm21, hits give low values 0.998 | S. cerevisiae deletion strains, locus YDR388W, hits give low values 0.992 | S. cerevisiae deletion strains, locus YDR502C, strain sam2, hits give low values 0.983 | S. cerevisiae deletion strains, locus YEL061C, strain CIN8, hits give low values 0.986 | S. cerevisiae deletion strains, locus YER110C, hits give low values 0.983 | S. cerevisiae deletion strains, locus YER155C, strain BEM2, hits give low values 0.988 | S. cerevisiae deletion strains, locus YER167W, strain BCK2, hits give low values 1 | S. cerevisiae deletion strains, locus YGL078C, strain dbp3, hits give low values 0.987 | S. cerevisiae deletion strains, locus YGL086W, strain mad1, hits give low values 1 | S. cerevisiae deletion strains, locus YGL248W, strain PDE1, hits give low values 0.975 | S. cerevisiae deletion strains, locus YGR078C, strain PAC10, hits give low values 0.951 | S. cerevisiae deletion strains, locus YGR135W, strain pre9, hits give low values 0.982 | S. cerevisiae deletion strains, locus YGR229C, strain SMI1, hits give low values 0.975 | S. cerevisiae deletion strains, locus YGR252W, strain gcn5, hits give low values 1 | S. cerevisiae deletion strains, locus YHR030C, strain SLT2, hits give low values 1 and 0.967 | S. cerevisiae deletion strains, locus YHR079C, strain IRE1 (second series), hits give low values 0.999 | S. cerevisiae deletion strains, locus YHR079C, strain IRE1, hits give low values 0.967 | S. cerevisiae deletion strains, locus YHR094C, strain hxt1, hits give low values 1 | S. cerevisiae deletion strains, locus YHR129C, strain ARP1, hits give low values 0.993 | S. cerevisiae deletion strains, locus YHR200W, strain rpn10, hits give low values 0.992 | S. cerevisiae deletion strains, locus YIL066C, strain RNR3, hits give low values 0.98 | S. cerevisiae deletion strains, locus YIL073C, strain SPO22, hits give low values 1.01 | S. cerevisiae deletion strains, locus YIL125W, strain kgd1, hits give low values 0.988 | S. cerevisiae deletion strains, locus YIR030C, strain dcg1, hits give low values 0.983 | S. cerevisiae deletion strains, locus YJL095W, strain BCK1, hits give low values 0.98 and 0.977 | S. cerevisiae deletion strains, locus YJL134W, strain LCB3, hits give low values 0.984 | S. cerevisiae deletion strains, locus YJL168C, strain set2, hits give low values 0.982 | S. cerevisiae deletion strains, locus YJL187C, strain SWE1 (second series), hits give low values 0.972 | S. cerevisiae deletion strains, locus YJR043C, strain POL32, hits give low values 0.999 | S. cerevisiae deletion strains, locus YJR066W, strain TOR1, hits give low values 0.919 | S. cerevisiae deletion strains, locus YJR075W, strain HOC1, hits give low values 0.936 | S. cerevisiae deletion strains, locus YKL009W, strain mrt4, hits give low values 0.977 | S. cerevisiae deletion strains, locus YKL068W, hits give low values 0.982 | S. cerevisiae deletion strains, locus YKL085W, strain MDH1 (second series), hits give low values 1.02 | S. cerevisiae deletion strains, locus YKL085W, strain MDH1, hits give low values 1.02 | S. cerevisiae deletion strains, locus YKL190W, strain CNB1, hits give low values 0.98 | S. cerevisiae deletion strains, locus YKR001C, strain vps1, hits give low values 0.998 | S. cerevisiae deletion strains, locus YLR039C, strain RIC1, hits give low values 0.968 | S. cerevisiae deletion strains, locus YLR058C, strain SHM2, hits give low values 0.972 | S. cerevisiae deletion strains, locus YLR102C, strain apc9, hits give low values 0.984 | S. cerevisiae deletion strains, locus YLR113W, strain HOG1, hits give low values 0.999 | S. cerevisiae deletion strains, locus YLR262C, strain YPT6, hits give low values 0.935 | S. cerevisiae deletion strains, locus YLR268W, strain sec22, hits give low values 0.963 | S. cerevisiae deletion strains, locus YLR330W, strain CHS5, hits give low values 0.988 | S. cerevisiae deletion strains, locus YLR342W, strain FKS1 (second series), hits give low values 1.04 | S. cerevisiae deletion strains, locus YLR371W, strain rom2, hits give low values 0.938 | S. cerevisiae deletion strains, locus YLR418C, strain cdc73, hits give low values 0.961 | S. cerevisiae deletion strains, locus YML016C, strain PPZ1, hits give low values 0.983 | S. cerevisiae deletion strains, locus YML032C, strain rad52, hits give low values 1 | S. cerevisiae deletion strains, locus YML124C, strain tub3, hits give low values 0.992 | S. cerevisiae deletion strains, locus YMR078C, strain ctf18, hits give low values 0.987 | S. cerevisiae deletion strains, locus YMR223W, strain ubp8, hits give low values 1.01 | S. cerevisiae deletion strains, locus YMR263W, strain SAP30, hits give low values 0.94 | S. cerevisiae deletion strains, locus YMR307W, strain GAS1, hits give low values 1.04 | S. cerevisiae deletion strains, locus YNL067W, strain RPL9B, hits give low values 0.951 | S. cerevisiae deletion strains, locus YNL128W, strain TEP1, hits give low values 0.926 | S. cerevisiae deletion strains, locus YNL153C, strain GIM3, hits give low values 0.97 | S. cerevisiae deletion strains, locus YNL183C, strain NPR1, hits give low values 0.905 | S. cerevisiae deletion strains, locus YNL233W, strain BNI4, hits give low values 0.978 | S. cerevisiae deletion strains, locus YNL250W, strain rad50, hits give low values 0.992 | S. cerevisiae deletion strains, locus YNL271C, strain bni1, hits give low values 0.984 | S. cerevisiae deletion strains, locus YNL298W, strain CLA4, hits give low values 1 | S. cerevisiae deletion strains, locus YNL307C, strain MCK1, hits give low values 1 | S. cerevisiae deletion strains, locus YNL322C, strain KRE1, hits give low values 0.967 | S. cerevisiae deletion strains, locus YNR052C, strain pop2, hits give low values 0.978 | S. cerevisiae deletion strains, locus YOL006C, strain TOP1, hits give low values 0.935 | S. cerevisiae deletion strains, locus YOL012C, strain htz1 0.683 | S. cerevisiae deletion strains, locus YOL147C, strain pex11, hits give low values 0.997 | S. cerevisiae deletion strains, locus YOR061W, strain CKA2, hits give low values 0.952 | S. cerevisiae deletion strains, locus YOR069W, strain VPS5, hits give low values 0.99 | S. cerevisiae deletion strains, locus YOR136W, strain idh2, hits give low values 0.99 | S. cerevisiae deletion strains, locus YOR144C, strain elg1, hits give low values 0.983 | S. cerevisiae deletion strains, locus YOR184W, strain ser1, hits give low values 1.01 | S. cerevisiae deletion strains, locus YOR231W, strain MKK1, hits give low values 0.98 | S. cerevisiae deletion strains, locus YOR316C, strain cot1, hits give low values 0.977 | S. cerevisiae deletion strains, locus YPL055C, strain LGE1, hits give low values 0.931 | S. cerevisiae deletion strains, locus YPL241C, strain CIN2, hits give low values 0.983 | S. cerevisiae deletion strains, locus YPL256C, strain CLN2, hits give low values 0.972 | S. cerevisiae deletion strains, locus YPR119W, strain clb2, hits give low values 0.992 | S. cerevisiae deletion strains, locus YPR141C, strain kar3, hits give low values 0.969 | S. cerevisiae deletion strains, locus YPR163C, strain tif3, hits give low values 0.995 | S. cerevisiae deletion strains, locus YPR167C, strain met16, hits give low values 0.972 | S. cerevisiae deletion strains, strain wtn01, hits give low values 0.943 | S. cerevisiae strains, strain wild type, hits give low values 1.01
active: S. cerevisiae deletion strains, locus YDL185W, strain tfp1, hits give low values 0.901
